Measurements as given in PubChem BioAssay.
Active and inactive are the calls of the source.

Experiments:
[1] = system: Wnt5a (protein binding on small-molecule microarray); experiment: small molecules binding Wnt5a protein – biophysical, small-molecule microarray, 635/667 nm fluorescence, primary screen (AID 1142); settings: 635 nm fluorescence, higher = more signal;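 further: fluorescence read at 667 nm with signal to noise per printed feature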
[2] = ATP-based viability of Huh7 replicon cells – cell-based, CellTiter-Glo luminescence, basal, 48 h, cytotoxicity control for HCV replication inhibitor project, primary screen (AID 1143); settings: higher = more signal, called active from +8 up or from −8 down;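 further: Huh7 hepatoma cells carrying a hepatitis C replication reporter with no stimulus; test concentration not given here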
[3] = basal CRE-LacZ reporter activity in PC12 – cell-based, unstimulated, primary screen (AID 1145); settings: no forskolin, luminescence, 4.5 h, higher = more signal, called active from +8 up or from −8 down
[4] = forskolin-driven CRE-LacZ activity in PC12 – cell-based, CRE-LacZ reporter, forskolin-stimulated, primary screen (AID 1146); settings: luminescence, 4.5 h, higher = more signal, called active from +8 up or from −8 down;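 further: PC12 cells with 6xCRE LacZ reporter stimulated by forskolin 10 µM; beta-galactosidase reporter signal reflecting CREB driven transcription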
[5] = biological target: Streptavidin (Streptomyces avidinii) (UniProt P22629); experiment: compounds binding control protein streptavidin – biophysical, small-molecule microarray, 635/667 nm fluorescence, artefact control for SMM compound annotation, primary screen (AID 1147); settings: higher = more signal;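 further: signal reflects streptavidin binding to arrayed compounds as a control protein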
[6] = probe aInhba binding on compound microarray – biochemical, small-molecule microarray, 635/667 nm fluorescence, primary screen (AID 1148); settings: higher = more signal;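 further: score merges 667nm spot fluorescence with signal-to-noise for antibody binding to printed compounds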
Torsin-1A (Homo sapiens) [7] = biological target: Torsin-1A (Homo sapiens) (UniProt O14656); experiment: TOR1A wild-type binding on microarray – cell lysate, small-molecule microarray, lysate, 635/667 nm, primary screen (AID 1149); settings: COS7 hTOR1A-WT lysate, 635 nm fluorescence, higher = more signal
Torsin-1A (Homo sapiens) [8] = biological target: Torsin-1A (Homo sapiens) (UniProt O14656); experiment: torsin A mutant lysate binding on microarrays – cell lysate, small-molecule microarray, COS7 lysate, 635/667 nm fluorescence, primary screen (AID 1150); settings: COS7 hTOR1A mutant lysate, 635 nm fluorescence, higher = more signal;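 further: score pools 667 nm emission and signal to noise measuring lysate protein binding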
[9] = system: Sonic hedgehog protein (Shh); experiment: Sonic hedgehog microarray binding compounds – biochemical, small-molecule microarray, 635/667 nm fluorescence, primary screen (AID 1151); settings: 635 nm fluorescence, higher = more signal;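 further: Shh protein binding to compounds spotted on small-molecule microarray slides; score combines spot fluorescence intensity with signal-to-noise across triplicate slides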

Chain of Torsin-1A (Homo sapiens) (O14656 whole entry, looked up): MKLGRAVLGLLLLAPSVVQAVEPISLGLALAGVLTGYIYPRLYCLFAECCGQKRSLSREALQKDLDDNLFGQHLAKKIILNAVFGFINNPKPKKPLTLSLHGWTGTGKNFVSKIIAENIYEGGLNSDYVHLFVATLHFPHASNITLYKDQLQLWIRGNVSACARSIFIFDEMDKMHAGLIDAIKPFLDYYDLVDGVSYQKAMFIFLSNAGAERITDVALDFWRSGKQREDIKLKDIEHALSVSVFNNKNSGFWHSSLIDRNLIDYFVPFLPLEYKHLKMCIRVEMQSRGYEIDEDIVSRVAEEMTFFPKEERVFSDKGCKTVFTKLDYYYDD
Chain of Streptavidin (Streptomyces avidinii) (P22629 whole entry, looked up): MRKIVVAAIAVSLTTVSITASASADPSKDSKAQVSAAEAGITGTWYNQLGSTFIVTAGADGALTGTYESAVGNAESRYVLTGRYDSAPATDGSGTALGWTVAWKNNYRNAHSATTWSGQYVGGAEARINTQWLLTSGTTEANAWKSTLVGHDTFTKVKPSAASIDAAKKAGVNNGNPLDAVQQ

SMILES	composite z-score [1]	z-score [2]	z-score [3]	z-score [4]	composite z-score [5]	composite z-score [6]	composite z-score (Torsin-1A (Homo sapiens) [7])	composite z-score (Torsin-1A (Homo sapiens) [8])	composite z-score [9]
C[C@@H]1NC(=O)CC=C[C@@H](C)[C@@H]2C=C[C@H](O)[C@@H](COC(=O)[C@H](C)NC(=O)CC=C[C@@H](C)[C@@H]3C=C[C@H](O)[C@@H](COC1=O)O3)O2	0.0414	-3.48 (inactive)	-0.925 (inactive)	-0.89 (inactive)	-0.664	-0.0581	0.436	0.104	1.04
O=C1c2ccccc2[C@](Cc2ccccc2I)(C(=O)O)[C@H](c2ccc(CO)cc2)N1C1CCCCC1	0.818	-4.42 (inactive)	0.001 (inactive)	-0.298 (inactive)	0.947	0.0676	0.0702	0.76	0.636
Cc1ccc(S[C@]2(C(=O)NCCN3CCOCC3)CC(=O)N(C3Cc4ccccc4C3)[C@@H]2c2ccc(CO)cc2I)cc1	-0.149	-2.98 (inactive)	0.531 (inactive)	0.174 (inactive)	-0.658	0.0756	-0.434	-0.131	-0.678
C/C(=N\O)C(=O)NCCCCCNC(=O)OCc1ccccc1	0.321	-0.564 (inactive)	1.67 (inactive)	-1.47 (inactive)	1.24	-0.0471	0.228	0.173	0.371
